Relative cell viability data for 32 compounds are collected here from the supplement of paper PMC9492666.

Structures can show the parent of a compound that is named as a salt.
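Further: viability read out with the CCK-8 kit in 96-well plates, screening a set of 303 compounds acting on lipid metabolism targets.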

The subject of this experiment is HCC1937. The experiment is described as follows: relative cell viability, compound alone, vs DMSO (fraction of DMSO control); higher = less growth inhibition. Particulars: 72 h.
On to `CN(CCOc1ccc(CC2SC(=O)NC2=O)cc1)c1ccccn1` (configuration not stated) [Rosiglitazone], for which the relative cell viability was determined as 1.43. Compound `Oc1ccc2c(c1)OCO2` [Sesamol] returned a relative cell viability of 0.804. To `CC(=O)N1CCN(c2ccc(OCC3COC(Cn4ccnc4)(c4ccc(Cl)cc4Cl)O3)cc2)CC1` (configuration not stated) [Ketoconazole] belongs 1.3. Then `CCCCCC=CC(=O)CCc1ccc(O)c(OC)c1` [6-Shogaol], with 0.937. To `CC(=O)Oc1cc(C(F)(F)F)ccc1C(=O)O` [Triflusal] belongs 1.1; to `CC(C)c1onc(-c2c(Cl)cccc2Cl)c1COc1ccc(/C=C/c2cccc(C(=O)O)c2)c(Cl)c1`, 1.03; to `C[C@@H]1OCC2(CCN(c3cnc(Sc4ccnc(N)c4Cl)c(N)n3)CC2)[C@@H]1N`, 0.896. In turn, `COc1ccc(-c2c[nH]c3nccc(-c4ccsc4)c23)c(OC)c1` came in with a relative cell viability of 0.993. To `c1cc(-c2cnn3cc(-c4ccc(OCCN5CCCCC5)cc4)cnc23)ccn1` [Dorsomorphin dihydrochloride] belongs 0.138. Then `O=C(O)c1c[nH]c2cc(Cl)c(-c3ccc(C4(O)CCC4)cc3)cc12`, with 0.958; and `CC1(C)C[C@H]2C3=CC[C@@H]4[C@@]5(C)CC[C@H](O)[C@@](C)(CO)[C@@H]5CC[C@@]4(C)[C@]3(C)C[C@H](O)[C@@]2(CO)[C@@H](O)[C@@H]1O` [Gymnemagenin], with 1.13. To `CC(C)Cc1ccc([C@H](C)C(=O)O)cc1` [Dexibuprofen] belongs 1.36; to `O=C(O)c1cc(F)c2nc(N3[C@@H]4CC[C@H]3C[C@@H](OCc3c(-c5ccccc5OC(F)(F)F)noc3C3CC3)C4)sc2c1` [Tropifexor], 1.05; to `CC1(C)CC[C@]2(C(=O)O[C@@H]3O[C@H](CO)[C@@H](O)[C@H](O)[C@H]3O)CC[C@]3(C)C(=CC[C@@H]4[C@@]5(C)CC[C@H](O[C@@H]6O[C@H](C(=O)O)[C@@H](O)[C@H](O)[C@H]6O[C@@H]6O[C@H](CO)[C@@H](O)[C@H](O)[C@H]6O)C(C)(C)[C@@H]5CC[C@]43C)[C@@H]2C1` [Ginsenoside Ro], 1.02. For `O=C(CC(C(=O)O)c1c[nH]c2ccccc12)c1ccc(F)cc1F` (configuration not stated) [Mitochonic acid 5], the relative cell viability was 1.26. To `O=C(Nc1cccnn1)N1CCC(=Cc2cccc(Oc3ccc(C(F)(F)F)cn3)c2)CC1` belongs 1.15. For the compound `O=C1/C(=C/c2cccs2)CC/C1=C\c1cccs1`, the relative cell viability was found to be 0.766. To `O=c1c(-c2ccc(O)cc2)coc2cc(O)ccc12` [Daidzein] belongs 1.13; to `CCc1c(-c2ccccc2)c(-c2ccccc2)nn1-c1ccccc1-c1cccc(OCC(=O)O)c1`, 1.18. As to `CS(=O)(=O)c1ccc(-c2nnc(/C=C/c3nnc(-c4ccc(C#N)cc4)o3)n2-c2ccccc2Cl)nc1`, the relative cell viability was 1.07. To `O=C(O)CCCc1cc2cc(Cl)ccc2n1S(=O)(=O)c1ccc2ncsc2c1` [Lanifibranor] belongs 0.754; to `CCCCCCCCCCC[C@@H](C[C@@H]1OC(=O)[C@H]1CCCCCC)OC(=O)[C@H](CC(C)C)NC=O` [Orlistat], 0.977; to `CCCCCCS(=O)(=O)NC(=O)c1ccc(CSCc2ccc(-c3ccccc3)cc2)cc1`, 0.938. On to `Cc1ccc(Oc2nc3cc(-c4ccc(-c5ccccc5)cc4)c(Cl)cc3[nH]2)cc1C(=O)O`, for which the relative cell viability was determined as 0.95. To `O=C(Nc1ccccc1)N1CCN(c2nc(-c3ccccc3)ns2)CC1` belongs 0.807; to `CC1(C)CC[C@]2(C(=O)O[C@@H]3O[C@H](CO)[C@@H](O)[C@H](O)[C@H]3O)CC[C@]3(C)C(=CC[C@@H]4[C@@]5(C)CC[C@H](O[C@@H]6O[C@H](C(=O)O)[C@@H](O)[C@H](O)[C@H]6O)C(C)(C)[C@@H]5CC[C@]43C)[C@@H]2C1` [Chikusetsusaponin IVa], 1.02; to `CC(C)(O)c1ccccc1CC[C@@H](SCC1(CC(=O)O)CC1)c1cccc(/C=C/c2ccc3ccc(Cl)cc3n2)c1` [Montelukast], 0.789.

In turn, `CC(C)(C)NC(=O)[C@H]1CC[C@H]2[C@@H]3CC[C@H]4NC(=O)C=C[C@]4(C)[C@H]3CC[C@]12C` [Finasteride] yielded a relative cell viability of 1.17. Then `O=C(c1ccc(NS(=O)(=O)c2cccc3cccnc23)cc1)N1CCN(CC2CC2)CC1` [Mitapivat], with 0.95; and `CCCCCCCCCCOc1ccc(C(=O)Nc2cc(C(=O)NCCCC)ccc2SC)cc1`, with 1.02. `CC1=C(C)C(=O)C(C(CCCCCC(=O)O)c2ccccc2)=C(C)C1=O` (configuration not stated) [Seratrodast]: the relative cell viability was 1.37.

On to `N=C(N)NCCC(=O)O` [3-Guanidinopropionic Acid], for which the relative cell viability was 0.734.
